Results on five compounds are retold here after PubChem BioAssay (EPA / NIEHS).

Active and inactive are the calls of the source. How the source made its calls: active means hit-call score of the fitted dose curve at least 0.9, where 1 is the maximum; inactive means score below 0.9.

Holding throughout (settings): mRNA level, 48 h; actives raise or lower the signal
Read-out in test [1]: Apoptosis regulator Bcl-2 (Homo sapiens) (UniProt P10415)
As to the kind of experiment: LTEA_HepaRG_BCL2: Life Technologies and Expression Analysis (LTEA) Assay for Bcl-2 gene using HepaRG (AID 2283475). The method, boiled down:
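Differentiated human HepaRG cells in serum-free induction medium exposed 48 h, in duplicate, to 8-point half-log series from 100 uM in 0.5% DMSO. BCL2 mRNA by qRT-PCR (TaqMan/Fluidigm), normalized to ACTB, GAPDH, POLR2A; bidirectional fit against DMSO.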

Read-out in a further test: Caspase-3 (Homo sapiens) (UniProt P42574)
As to the kind of experiment: LTEA_HepaRG_CASP3: Life Technologies and Expression Analysis (LTEA) Assay for cysteine-aspartic acid protease (CASP3) using HepaRG (AID 2283477). The method, boiled down: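 In HepaRG liver cells dosed for 48 h at up to 100 uM (eight-point, duplicate), CASP3 expression changes are scored by qRT-PCR. Activity is fitted in both directions with 0.5% DMSO as baseline.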

Read-out in test [2]: Cytochrome P450 (CYP24A1), CYP24A1 (gene 1591)
As to the kind of experiment: LTEA_HepaRG_CYP24A1: Life Technologies and Expression Analysis (LTEA) Assay for Cytochrome P450 (CYP24A1) using HepaRG (AID 2283478). Summed up:
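Human liver HepaRG cultures receive each chemical for 48 h across an eight-point half-log series topping at 100 uM in 0.5% DMSO. Induction or suppression of CYP24A1 mRNA is scored relative to vehicle after housekeeping-gene normalization.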

Read-out in test [3]: Cytochrome P450 (CYP1A2), CYP1A2 (gene 1544)
As to the kind of experiment: LTEA_HepaRG_CYP1A2: Life Technologies and Expression Analysis (LTEA) Assay for Cytochrome P450 (CYP1A2) using HepaRG (AID 2283479). The method, boiled down: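 Assesses CYP1A2 mRNA in human HepaRG liver cells after 48 h chemical exposure at up to 100 uM. Values come from qRT-PCR with bidirectional curve fitting relative to DMSO.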

Read-out in test [4]: cysteine-aspartic acid protease (CASP8), CASP8 (gene 841)
As to the kind of experiment: LTEA_HepaRG_CASP8: Life Technologies and Expression Analysis (LTEA) Assay for cysteine-aspartic acid protease (CASP8) using HepaRG (AID 2283480). The method, boiled down: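 HepaRG, 48 h exposure, duplicate wells; 8 conc, half-log from 100 uM, 0.5% DMSO. Serum-free induction medium. CASP8 mRNA by TaqMan qRT-PCR, norm. ACTB/GAPDH/POLR2A; gain/loss fitted vs DMSO.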

Read-out in test [5]: Cytochrome P450 (CYP2B6), CYP2B6 (gene 1555)
As to the kind of experiment: LTEA_HepaRG_CYP2B6: Life Technologies and Expression Analysis (LTEA) Assay for Cytochrome P450 (CYP2B6) using HepaRG (AID 2283481). The method, boiled down: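 Using 48 h treatment of HepaRG cells in serum-free induction medium, concentrations spanned half-log steps from 100 uM in 0.5% DMSO vehicle. CYP2B6 mRNA induction or loss is scored by qRT-PCR against DMSO.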

Read-out in test [6]: Cytochrome P450 2C19 (Homo sapiens) (UniProt P33261)
As to the kind of experiment: LTEA_HepaRG_CYP2C19: Life Technologies and Expression Analysis (LTEA) Assay for CYP2C19 using HepaRG (AID 2283482). Summed up:
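Human HepaRG liver cells received test chemicals for 48 h (highest 100 uM, half-log dilutions in 0.5% DMSO). CYP2C19 mRNA induction or loss is read by multiplexed qRT-PCR and fitted in both directions versus vehicle.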

Read-out in another test: CYP2C8 (gene 1558)
As to the kind of experiment: LTEA_HepaRG_CYP2C8: Life Technologies and Expression Analysis (LTEA) Assay for CYP2C8 using HepaRG (AID 2283483). The method, boiled down:
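CYP2C8 mRNA induction or loss, by qRT-PCR normalized to ACTB/GAPDH/POLR2A, is read in HepaRG cells after 48 h treatment. Concentrations run from 100 uM down in half-log dilutions, with 0.5% DMSO as vehicle and baseline.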

Read-out in the next test: CYP2E1 (gene 1571)
As to the kind of experiment: LTEA_HepaRG_CYP2E1: Life Technologies and Expression Analysis (LTEA) Assay for CYP2E1 using HepaRG (AID 2283485). Summed up:
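HepaRG cells, plated 48 h, then exposed 48 h in serum-free induction medium to eight half-log concentrations from 100 uM in 0.5% DMSO, duplicate. CYP2E1 mRNA by qRT-PCR, normalized to ACTB/GAPDH/POLR2A; bidirectional fit versus DMSO.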

Read-out in another test: CYP4A11 (gene 1579)
As to the kind of experiment: LTEA_HepaRG_CYP4A11: Life Technologies and Expression Analysis (LTEA) Assay for CYP4A11 using HepaRG (AID 2283486). The method, boiled down: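 Readout is CYP4A11 mRNA induction or suppression (qRT-PCR, ACTB/GAPDH/POLR2A normalization) in human HepaRG cells after 48 h chemical treatment, concentrations to 100 uM in 0.5% DMSO, fitted bidirectionally against vehicle.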

Read-out in test [7]: Cytochrome P450 3A4 (Homo sapiens) (UniProt P08684)
As to the kind of experiment: LTEA_HepaRG_CYP3A4: Life Technologies and Expression Analysis (LTEA) Assay for CYP3A4 using HepaRG (AID 2283487). Summed up: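 CYP3A4 transcript measured by TaqMan qRT-PCR and normalized to three housekeeping genes after 48 h chemical exposure of human HepaRG cells. Top concentration 100 uM, half-log steps, 0.5% DMSO vehicle; gain or loss fitted against DMSO baseline.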

Read-out in test [8]: DNA damage-inducible transcript 3 (DDIT3), DDIT3 (gene 1649)
As to the kind of experiment: LTEA_HepaRG_DDIT3: Life Technologies and Expression Analysis (LTEA) Assay for DNA damage-inducible transcript 3 (DDIT3) using HepaRG (AID 2283488). The method, boiled down:
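HepaRG cells, 48 h after plating, exposed 48 h in serum-free induction medium to 8 half-log concentrations up to 100 uM in 0.5% DMSO, in duplicate. DDIT3 mRNA measured by TaqMan qRT-PCR, normalized to ACTB, GAPDH and POLR2A. Fitted bidirectionally against DMSO.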

Read-out in test [9]: Pro-epidermal growth factor (Homo sapiens) (UniProt P01133)
As to the kind of experiment: LTEA_HepaRG_EGF: Life Technologies and Expression Analysis (LTEA) Assay for Epidermal growth factor (EGF) using HepaRG (AID 2283489). Summed up:
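EGF expression changes in human HepaRG cells are scored by bidirectional fitting relative to 0.5% DMSO controls. Chemicals are tested at eight half-log concentrations up to 100 uM for 48 h in serum-free induction medium.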

Read-out in test [10]: Early growth response protein 1 (EGR1) transcription factor, EGR1 (gene 1958)
As to the kind of experiment: LTEA_HepaRG_EGR1: Life Technologies and Expression Analysis (LTEA) Assay for Early growth response protein 1 (EGR1) transcription factor using HepaRG (AID 2283490). Summed up: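 Read-out is EGR1 mRNA level by qRT-PCR, normalized to three housekeeping genes and analysed for gain or loss of signal against 0.5% DMSO. Source cells: human HepaRG, treated 48 h at up to 100 uM in half-log dilutions.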

Read-out in test [11]: Ezrin (EZR), EZR (gene 7430)
As to the kind of experiment: LTEA_HepaRG_EZR: Life Technologies and Expression Analysis (LTEA) Assay for Ezrin (EZR) using HepaRG (AID 2283491). Summed up:
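HepaRG, 48 h chemical exposure, 8-pt half-log series from 100 uM, 0.5% DMSO vehicle, duplicates. Read-out: EZR mRNA by TaqMan qRT-PCR (Fluidigm array), housekeeping-normalized; bidirectional curve fit vs DMSO baseline.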

Read-out in a further test: CYP3A5 (gene 1577)
As to the kind of experiment: LTEA_HepaRG_CYP3A5: Life Technologies and Expression Analysis (LTEA) Assay for CYP3A5 using HepaRG (AID 2283493). The method, boiled down:
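HepaRG cells, plated 48 h then in serum-free induction medium, dosed in duplicate for 48 h with eight half-log concentrations up to 100 uM in 0.5% DMSO. Gene mRNA by Fluidigm TaqMan qRT-PCR, normalized to ACTB, GAPDH, POLR2A.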

Read-out in test [12]: Fatty Acid-Binding Protein 1 (FABP1), FABP1 (gene 2168)
As to the kind of experiment: LTEA_HepaRG_FABP1: Life Technologies and Expression Analysis (LTEA) Assay for Fatty Acid-Binding Protein 1 (FABP1) using HepaRG (AID 2283494). The method, boiled down: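 HepaRG, 48 h post-plating switched to serum-free induction medium, then dosed 48 h (duplicate, 8 pts, ≤100 uM, 0.5% DMSO). RNA → Fluidigm TaqMan qRT-PCR, FABP1 normed to ACTB/GAPDH/POLR2A. Bidirectional curve fit vs DMSO.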

Read-out in another test: CYP2C9 (gene 1559)
As to the kind of experiment: LTEA_HepaRG_CYP2C9: Life Technologies and Expression Analysis (LTEA) Assay for CYP2C9 using HepaRG (AID 2283484). The method, boiled down: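 Cells plated 48 h, switched to serum-free induction medium, then treated in duplicate for 48 h at eight concentrations (max 100 uM, 0.5% DMSO). RNA then analysed by qRT-PCR for CYP2C9; curves fitted in both directions relative to DMSO.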

Sequence of Caspase-3 (Homo sapiens) (P42574 whole entry, looked up): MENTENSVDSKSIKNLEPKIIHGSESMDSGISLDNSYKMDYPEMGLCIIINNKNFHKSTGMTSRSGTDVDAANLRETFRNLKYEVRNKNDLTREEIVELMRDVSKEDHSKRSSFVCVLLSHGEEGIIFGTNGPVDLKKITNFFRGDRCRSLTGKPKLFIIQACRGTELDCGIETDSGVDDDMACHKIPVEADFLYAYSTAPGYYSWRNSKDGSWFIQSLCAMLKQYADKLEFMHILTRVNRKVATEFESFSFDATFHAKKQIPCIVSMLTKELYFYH
Sequence of Cytochrome P450 3A4 (Homo sapiens) (P08684 whole entry, looked up): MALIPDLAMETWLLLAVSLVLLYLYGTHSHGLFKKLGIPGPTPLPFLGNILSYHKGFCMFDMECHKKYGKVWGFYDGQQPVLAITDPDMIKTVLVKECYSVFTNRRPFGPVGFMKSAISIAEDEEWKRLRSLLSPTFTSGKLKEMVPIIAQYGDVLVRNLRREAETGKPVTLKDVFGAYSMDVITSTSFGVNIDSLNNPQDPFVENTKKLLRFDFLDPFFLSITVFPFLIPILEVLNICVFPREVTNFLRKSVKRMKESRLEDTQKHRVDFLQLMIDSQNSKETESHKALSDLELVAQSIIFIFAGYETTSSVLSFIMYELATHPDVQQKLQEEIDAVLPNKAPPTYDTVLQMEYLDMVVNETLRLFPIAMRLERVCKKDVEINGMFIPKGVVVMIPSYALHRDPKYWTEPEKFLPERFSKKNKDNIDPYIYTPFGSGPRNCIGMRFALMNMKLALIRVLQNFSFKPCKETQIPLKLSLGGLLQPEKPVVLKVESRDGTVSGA
Sequence of Apoptosis regulator Bcl-2 (Homo sapiens) (P10415 whole entry, looked up): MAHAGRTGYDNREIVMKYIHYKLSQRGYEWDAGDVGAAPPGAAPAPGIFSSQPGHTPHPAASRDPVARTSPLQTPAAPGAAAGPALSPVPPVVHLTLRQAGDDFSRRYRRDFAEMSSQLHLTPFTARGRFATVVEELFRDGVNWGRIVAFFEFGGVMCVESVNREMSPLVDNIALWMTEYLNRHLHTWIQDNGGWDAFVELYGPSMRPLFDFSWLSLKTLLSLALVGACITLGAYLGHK
Sequence of Cytochrome P450 2C19 (Homo sapiens) (P33261 whole entry, looked up): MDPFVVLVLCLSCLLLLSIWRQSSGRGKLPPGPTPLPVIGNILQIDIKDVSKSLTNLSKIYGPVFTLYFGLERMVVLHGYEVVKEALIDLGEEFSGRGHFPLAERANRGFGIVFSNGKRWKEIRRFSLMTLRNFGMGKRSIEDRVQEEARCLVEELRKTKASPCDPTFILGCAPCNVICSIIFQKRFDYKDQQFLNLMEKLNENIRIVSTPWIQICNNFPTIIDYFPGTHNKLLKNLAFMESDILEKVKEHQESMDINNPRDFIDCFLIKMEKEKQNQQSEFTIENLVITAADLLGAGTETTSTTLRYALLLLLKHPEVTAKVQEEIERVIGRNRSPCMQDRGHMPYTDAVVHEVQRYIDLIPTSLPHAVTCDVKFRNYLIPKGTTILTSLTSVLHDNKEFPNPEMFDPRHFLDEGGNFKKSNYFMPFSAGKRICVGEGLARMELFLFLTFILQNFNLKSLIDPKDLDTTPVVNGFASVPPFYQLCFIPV

With `CN1CCC[C@H]1c1cccnc1`, the compound was classed as inactive (in test [1]; in the test with Caspase-3 (Homo sapiens); in test [2]; in test [3]; in test [4]; in test [5]). The result (in test [6]; in the test with CYP2C8 (gene 1558); with CYP2E1 (gene 1571); with CYP4A11 (gene 1579); in [7]; in [8]) was inactive. Further, the compound was classed as inactive (in test [9]; in test [10]; in test [11]; with CYP3A5 (gene 1577); in test [12]).
`CC(C)(C)c1cc(C(C)(C)C)c(O)c(C(C)(C)C)c1`: the compound was classed as inactive (in test [1]; in the test with Caspase-3 (Homo sapiens); in test [2]; in [4]; in test [6]; with CYP2C8 (gene 1558)). Further, the compound was classed as inactive (with CYP2C9 (gene 1559); in the test with CYP4A11 (gene 1579); in test [8]; in test [9]; in test [10]; in test [11]). In the test with CYP3A5 (gene 1577), the compound was classed as inactive. For the same compound, the AC50 is 5.21 µM (active) in test [3]; 8.66 µM (active) in test [5]; 17 µM (active) with CYP2E1 (gene 1571); 8.55 µM (active) in [7]; 14.1 µM (active) in test [12].
For the compound `Oc1cccc(O)c1`, the outcome (in [1]; with Caspase-3 (Homo sapiens); in test [2]; in [3]; in test [4]; in test [5]) was inactive. The call (in test [6]; with CYP2C8 (gene 1558); with CYP2C9 (gene 1559); with CYP2E1 (gene 1571); with CYP4A11 (gene 1579); in test [7]) was inactive. Also, the compound was called inactive (in [8]; in test [9]; in test [10]; in [11]; with CYP3A5 (gene 1577); in [12]).
Consider `COCC(C)O` (centres undefined), for which the outcome (in test [1]; in the test with Caspase-3 (Homo sapiens); in test [2]; in test [3]; in test [4]; in test [5]) was inactive. The outcome (in test [6]; with CYP2C8 (gene 1558); with CYP2C9 (gene 1559); with CYP2E1 (gene 1571); with CYP4A11 (gene 1579); in [7]) was inactive. In addition, the compound was classed as inactive (in [8]; in test [9]; in test [10]; in [11]; in the test with CYP3A5 (gene 1577); in test [12]).
Take `COC(=O)CCCCC(=O)OC`: the compound was classed as inactive (in [1]; in the test with Caspase-3 (Homo sapiens); in test [2]; in test [3]; in [4]; in test [5]). Besides, the compound was classed as inactive (in [6]; in the test with CYP2C8 (gene 1558); in the test with CYP2C9 (gene 1559); with CYP2E1 (gene 1571); with CYP4A11 (gene 1579); in [7]). Besides, the call (in test [8]; in test [9]; in test [10]; in test [11]; with CYP3A5 (gene 1577); in [12]) was inactive.

A word on the AC50: it is the concentration at which the activity in the assay is half-maximal.
